# In ChEMBL document CHEMBL3988442, “University of Dundee, Small-Polar-MMV Screening Library” (2021):
# Screen size: about 48,000 compounds; about 13,000 (27%) showed an effect of 50% or more. This is one part of the list.
# Test system: Wolbachia pipientis
# Assay: Anti-Wolbachia Cell-Based Screen
# Assay type: functional
# Design: scale not given: in the data most compounds retested in dose-response had high values
# Conditions: 5 µM
row,Structure (SMILES),Percent Effect [%]
1,CCn1ccnc1CN1CCCN(C(=O)Cc2ccccc2C)CC1,129.6
2,CCN1C(=O)C2(CCN(CCN(C)C)CC2)c2ccccc21.O=C(O)C(F)(F)F.O=C(O)C(F)(F)F,97.23
3,COCCn1cc(C(=O)NCCS(N)(=O)=O)c2ccccc21,11.42
4,Cc1cccc(CN2C(=O)CCC23CCNCC3)n1.O=C(O)C(F)(F)F.O=C(O)C(F)(F)F,115.6
5,CCn1cc(CN2CCCN(C(=O)Cc3cccs3)CC2)cn1,-6.845
6,Cc1cnn(CC(C)NCCc2cccs2)c1 (stereo unspecified),11.98
7,Cc1nc(C2CCCN(C(C)C)C2)sc1Br (stereo unspecified),117
8,O=C(c1cnc(-c2ccccc2)s1)N1CCC2(CC1)OCCO2,-4.517
9,CC[C@H]1CN2CC[C@H]1C[C@@H]2CNCc1ccc(N(C)C)cc1,11.9
10,Cc1ccc(C(=O)N2C[C@@H]3CCCO[C@@H]3[C@H](N3CCCC3)C2)cn1.O=C(O)C(F)(F)F.O=C(O)C(F)(F)F,-21.68
11,c1cnc(N2CCCC3(CCN(Cc4cccs4)C3)C2)nc1 (stereo unspecified),109.3
12,Cc1ccc(CN2C[C@@H]3CN(c4ncc(F)cn4)C[C@@H]3C2)cc1.O=C(O)C(F)(F)F,6.106
13,CCN1CCC2(CC1)CC(Nc1ncccn1)CO2 (stereo unspecified),-3.551
14,O=C(N1CCCO1)[C@@]12CCO[C@@H]1CCN(Cc1cccnc1)C2.O=C(O)C(F)(F)F.O=C(O)C(F)(F)F,92.31
15,CCN1CCC2(CCC1=O)CN(c1ccnc(SC)n1)CCN2C (stereo unspecified),-2.766
16,CN(C[C@H]1CN2CC[C@H]1C[C@@H]2CNC(=O)c1ccco1)c1ccccc1,-3.253
17,CNCCc1nc2cc(Cl)ccc2[nH]1.Cl.Cl,8.686
18,COCCN1CCO[C@H]2CN(Cc3cccc(C)n3)C[C@H]21.O=C(O)C(F)(F)F.O=C(O)C(F)(F)F,106.4
19,COCCN1CCN(S(C)(=O)=O)Cc2ccc(C)nc21.O=C(O)C(F)(F)F,1.772
20,CCc1ccc(OCC(=O)N2CCN(CC)CC2)cc1,-2.93
21,Cc1cc(CN2C[C@@H]3CN(C(=O)c4ccsc4)CCO[C@@H]3C2)no1.O=C(O)C(F)(F)F,15.19
22,Cc1cc(CN2CC[C@H]3C[C@@H](c4nc(C5CC5)cs4)O[C@@H]3C2)no1,106.4
23,Cl.O=C(Cc1ccc(F)cc1)N1CCN(CC(O)C2CC2)CC1 (stereo unspecified),-12.59
24,CN1CCN(S(=O)(=O)C2CC2)Cc2cccnc21,113.9

row,Structure (SMILES),Percent Effect [%]
1,O=C(NC[C@]12COC[C@H]1CN(Cc1ccncc1)C2)c1ccno1.O=C(O)C(F)(F)F.O=C(O)C(F)(F)F,-6.901
2,O=C(Nc1ccc(Cn2cccn2)cc1)N1CCC2(CC1)OCCO2,-11.32
3,CCOCC(O)CN1CCN(C(=O)Cc2ccc3c(c2)CCO3)CC1 (stereo unspecified),-9.69
4,COCc1cn(C[C@H]2CC3CCN2C[C@@H]3C(=O)Nc2ccccc2)nn1 (stereo partly specified),-0.5907
5,CN1CCC(N(C)c2ccccc2CNCc2ccco2)CC1,13.84
6,O=C(c1cnn2c1OCCC2)N1CCC2(CC1)OCCO2,-3.54
7,Clc1cc(N2CCN3CCCCC3C2)nc2[nH]ccc12 (stereo unspecified),91.81
8,Cc1cc(CN2CC[C@H]3C(=O)N(c4ccsc4)CCO[C@H]3C2)no1.O=C(O)C(F)(F)F,-15.71
9,Cc1nc(CN2CCN(C(=O)COc3c(C)ccc(C)c3C)CC2)no1,0.1735
10,COc1cccc(CC(C)NC(=O)NCCc2cccnc2)c1 (stereo unspecified),-9.147
11,CN(C)CCN1CCO[C@H]2CN(Cc3ccccn3)C[C@H]21.O=C(O)C(F)(F)F.O=C(O)C(F)(F)F.O=C(O)C(F)(F)F.O=C(O)C(F)(F)F,10.34
12,O=C(C1CCC1)N1CCO[C@@H]2CNC[C@@H]21,7.79
13,CC[C@H]1CN2CC[C@H]1C[C@@H]2CNCc1ccc2c(c1)OCO2,5.104
14,CS(=O)(=O)NCc1cncc2c1CCN(CC1CCOC1)C2.Cl.Cl (stereo unspecified),-2.425
15,COC(=O)C(CO)NC(=O)c1cn(Cc2ccccc2F)nn1 (stereo unspecified),-17.52
16,Cc1oc(-c2ccco2)nc1CC(=O)N1CCN(C2CCC2)CC1,0.04228
17,CO[C@H]1CCN(Cc2cccs2)[C@@H]2CN(Cc3ccncc3)C[C@H]12.O=C(O)C(F)(F)F.O=C(O)C(F)(F)F.O=C(O)C(F)(F)F,110
18,CNC(=O)[C@H]1C[C@@H]2CN(C(=O)c3ccc(C)nc3)C[C@@H]2N1C,-27.99
19,Cc1cc(C(=O)N[C@H]2COC[C@@H]2N2CCOCC2)c2ccc(F)cc2n1,-11.09
20,Cc1noc(C)c1CN1C[C@@H]2C[C@@H](C)O[C@@H]2C1.O=C(O)C(F)(F)F,94.5
21,CCc1cc(CNCc2ccccc2N(C)C2CCN(C)CC2)on1,10.76
22,COc1ccc(CC(C)Nc2cccc(F)c2)cc1 (stereo unspecified),103.5
23,O=C(O)C(F)(F)F.O=C(O)C(F)(F)F.O=C(O)C(F)(F)F.c1ccc(CN2CCOC3(CCN(c4ncccn4)CC3)C2)nc1,-2.349
24,CC(=O)N1CC2(CCNCC2)c2cc(Cl)ccc21.Cl,94.12

row,Structure (SMILES),Percent Effect [%]
1,COc1nc(N2CCNCC2)ncc1Br,-8.9
2,Cc1nc(CN2CCN(C(=O)Cc3cccc(Cl)c3)CC2)no1,6.745
3,O=S(=O)(NC[C@H]1C[C@@H]2CCN1C[C@@H]2CN1CCOCC1)c1ccccc1,-10.01
4,Cc1noc(C)c1CN1C[C@@H]2OCCN(Cc3cnn(C)c3)[C@@H]2C1,-6.904
5,CCN(CC)CCN1CCO[C@H]2[C@@H](OCc3ccccn3)CC[C@@H]21,-0.06843
6,Cc1cc(C(=O)NCC(=O)N2CCOCC2)nn1C(C)(C)C,90.04
7,Cc1ccccc1CC(=O)N1C[C@@H](O)[C@H](N2CCN(C)CC2)C1,176.4
8,CCn1ccnc1CN1CCCN(C(=O)Cc2csc(C)n2)CC1,120.7
9,Cc1n[nH]c2c1C(c1ccc3c(c1)OCO3)SCC(=O)N2 (stereo unspecified),118.8
10,NC(=O)CN1CCCN(C(=O)Cc2ccc(F)c(Br)c2)CC1,-2.154
11,c1cc([C@H]2C[C@@H]3CCN(Cc4nccs4)C[C@H]3O2)ncn1,-0.9402
12,COCCN1CCN(c2ccc(C)nn2)Cc2cccnc21.O=C(O)C(F)(F)F,-12.27
13,Cc1ccc(N2CC[C@@H]3[C@@H]2CCN3Cc2ccsc2)nn1.O=C(O)C(F)(F)F.O=C(O)C(F)(F)F,101.6
14,CN(Cc1cncnc1)[C@H]1CN(Cc2ccco2)[C@@H]2CCCO[C@@H]21,-12.03
15,CN(c1ncccc1C#N)C1CCN(Cc2ccncc2)CC1,-9.884
16,Cc1nn(CCNC(C)Cn2cncn2)c(C)c1Cl (stereo unspecified),-0.5097
17,CO[C@H]1CN(Cc2ccc(C)o2)[C@@H]2CCCO[C@H]12.O=C(O)C(F)(F)F,-4.054
18,CN1CCN(C(=O)Cc2csc(-c3ccsc3)n2)C(c2ccccc2)C1 (stereo unspecified),-6.196
19,COCCN1CCO[C@@H]2CN(Cc3ccccn3)C[C@@H]2C1.O=C(O)C(F)(F)F.O=C(O)C(F)(F)F.O=C(O)C(F)(F)F,-10.28
20,Cc1n[nH]c2c1C(c1ccc(O)c(Cl)c1)SCC(=O)N2 (stereo unspecified),5.211
21,CCc1cc(CN(C)C(=O)CN2CC(c3ccccc3)CC2=O)on1 (stereo unspecified),-7.018
22,O=C(NC1CCC1)[C@H]1C[C@H]2NCCO[C@@H]2C1,-2.9
23,CC(C)c1nccc([C@H]2C[C@@H]3CCN(Cc4ccoc4)C[C@H]3O2)n1,-1.768
24,CC(C)(C)c1cc(=O)[nH]c(C2(N)CCCCC2)n1.Cl,-23.57

row,Structure (SMILES),Percent Effect [%]
1,COCCn1c(C(=O)NC(C(N)=O)C(C)C)cc2ccccc21 (stereo unspecified),-3.087
2,Cc1cc(CN2C[C@@H]3CN(Cc4ccsc4)CCO[C@@H]3C2)no1,-0.7027
3,CC(C)N(C)Cc1cncc2c1CCN(CC(=O)N(C)C)C2.Cl.Cl.Cl,105.8
4,N#Cc1ccc(NC2CCN(c3ncccn3)CC2)cc1Cl,-9.238
5,O=C(O)C(F)(F)F.O=C(O)C(F)(F)F.O=C(O)C(F)(F)F.O=C(O)C(F)(F)F.c1cc(CN2C[C@@H]3OCCN(CCN4CCCC4)[C@@H]3C2)ccn1,0.06106
6,O=C(O)C(F)(F)F.O=C(O)C(F)(F)F.O=C1[C@H]2CN(C3CCOCC3)C[C@H]2CN1Cc1ccncc1,-10.38
7,C[C@@H]1CN(Cc2cccnc2)C[C@]1(C)O,104.9
8,Fc1cnc(N2CCOCC3(CCCNC3)C2)nc1 (stereo unspecified),-3.763
9,Cc1cccc(CN2C(=O)C[C@H]3[C@@H]2CCN3Cc2ccco2)n1.O=C(O)C(F)(F)F.O=C(O)C(F)(F)F,95.2
10,Clc1cncc(N2CCN(Cc3ccon3)CC2)n1,98.12
11,N#CC1(c2ccccc2)CCN(C(=O)C2CCCN(C(N)=O)C2)CC1 (stereo unspecified),6.737
12,O=C(N[C@H]1COC[C@@H]1N1CCCC1)c1csc(Cc2ccccc2)n1,115.4
13,COc1ncccc1CN1C[C@@H]2CN(c3ncccn3)C[C@@H]2C1,110.4
14,Fc1ccc(CN2C[C@@H](OCc3ccccn3)[C@H]3COC[C@H]32)cc1.O=C(O)C(F)(F)F.O=C(O)C(F)(F)F,103
15,COCCN1CCN(c2cccc(C)n2)Cc2ccc(C)nc21.O=C(O)C(F)(F)F.O=C(O)C(F)(F)F,115.7
16,CN(C)c1ncc2c(n1)C1(CCN(CC3CC3)C1)COC2.O=C(O)C(F)(F)F (stereo unspecified),-11.31
17,O=C(O)C(F)(F)F.O=C(O)C(F)(F)F.O=C(O)C(F)(F)F.c1cnc(NC[C@H]2OC[C@@H]3CCN(Cc4nccs4)C[C@@H]32)nc1,101
18,c1ccc(CO[C@@H]2CN(Cc3ccoc3)[C@@H]3COC[C@@H]32)nc1,117.8
19,O=C(N[C@@H]1CN(Cc2ccccn2)[C@@H]2COC[C@@H]21)C1CCC1.O=C(O)C(F)(F)F,-10.37
20,Cc1csc(CN2CCC[C@]3(C[C@H](Oc4ccccn4)CO3)C2)n1.O=C(O)C(F)(F)F.O=C(O)C(F)(F)F,-0.2968
21,CC(C)(C)n1cc(C2=CCN(CCN3CCCCCC3)CC2)cn1,-14.66
22,O=C1CSC(c2cccs2)c2cnn(C3CCCC3)c2N1 (stereo unspecified),10.18
23,Cc1cnc(N2CCCC3(CCCN(C)C3)C2)nc1 (stereo unspecified),-6.547
24,Cn1nc(CN2CCCCC(N)C2)c2c(Cl)cccc21 (stereo unspecified),-4.304
